An excerpt weighted towards active compounds, which were near 2.6% of everything screened.
Casp7 inh: blocks human caspase-7 allosterically or competitively. hit rate 0.02% among 75,000. recombinant caspase-7, Ac-DEVD-AFC fluorescence rate. P55210. Potency, µM (titrated, usually from 57.5 µM), usual class: inhibitors; active = well fitted inhibition curve with a large enough effect in the main read-out, with a control signal flat, not every such curve was filed as active; inconclusive = small, poorly fitted or top-dose-only effect, or a change in a side signal
Target sequence (P55210 24-198 limits assumed): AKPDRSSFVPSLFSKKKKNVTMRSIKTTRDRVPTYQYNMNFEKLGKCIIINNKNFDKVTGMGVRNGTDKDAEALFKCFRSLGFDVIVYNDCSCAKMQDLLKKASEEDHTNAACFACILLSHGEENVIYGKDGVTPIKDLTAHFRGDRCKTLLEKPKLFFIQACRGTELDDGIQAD
Target sequence (P55210 207-303 limits assumed): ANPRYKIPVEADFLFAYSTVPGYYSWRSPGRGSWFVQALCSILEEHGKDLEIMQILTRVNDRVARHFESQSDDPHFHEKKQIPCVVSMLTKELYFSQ
HEK293 cAMP ctrl: raises cAMP in parental HEK293 cells, TSHR agonist counter-screen; hit rate 2.5% among 73,000; AID 938; Potency, µM (highest dose often 57.1 µM), actives largely listed as activators; parental HEK293 CNG cAMP sensor, membrane potential fluorescence; also: nearly all actives have a fitted effect of over 55% in size
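Counterscreen for endogenous-receptor signalling: CNG-channel HEK 293 cells report cAMP rise by membrane depolarization. After 60 min dye equilibration with 100 uM RO 20-1724, compounds incubated 30 min before bottom-read fluorescence at 590 nm.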
TSHR agonist: activates the human thyroid stimulating hormone receptor. P16473. HEK293-CNG-TSHR cells (CNG channel as cAMP sensor), membrane potential dye, cAMP. Potency, µM (titrated, usually from 57.1 µM), actives largely listed as activators. hit rate 0.48% among 73,000. AID 926; active = well fitted activation curve with a large enough effect in the main read-out, with a control signal flat, not every such curve was filed as active; inconclusive = small, poorly fitted or top-dose-only effect, or a change in a side signal; inactive = no such curve, though single readings can be large or run the other way; reference of the percent scale not stated here;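 also: the control signal comes from parental cells without the receptor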
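HEK 293 cells stably expressing TSHR and a modified CNG channel, with CNG-only parental cells as counterscreen, were preloaded 60 min at room temperature with membrane potential dye containing 100 uM RO 20-1724. Compound exposure was 30 min, and depolarization was read as fluorescence at 590 nm.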
Casp1 inh: blocks human caspase-1 allosterically or competitively. Caspase-1 enzyme, Ac-WEHD-AFC fluorogenic rate. hit rate 0.03% among 75,000. Potency, µM (doses to about 57.5 µM), usual class: inhibitors
Target sequence (P29466 120-297 limits assumed): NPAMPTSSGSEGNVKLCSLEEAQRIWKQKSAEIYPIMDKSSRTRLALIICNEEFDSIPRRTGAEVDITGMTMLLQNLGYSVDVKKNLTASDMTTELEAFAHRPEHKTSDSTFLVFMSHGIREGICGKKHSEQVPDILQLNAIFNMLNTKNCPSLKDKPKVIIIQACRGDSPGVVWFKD
Target sequence (P29466 317-404 limits assumed): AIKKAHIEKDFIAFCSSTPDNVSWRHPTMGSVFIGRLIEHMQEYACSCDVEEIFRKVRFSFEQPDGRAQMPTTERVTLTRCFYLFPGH
Large screens that a line does not name were inactive. Unless noted, calls follow the shape of the dose curve; as a rule, active = well fitted curve in the direction sought with a large enough effect; inconclusive = small, poorly fitted or top-dose-only effect, or another doubt; inactive = no such curve, though single readings can be large; an effect the other way counts as inactive or inconclusive.

COc1ccc(CNc2ncnc3ccc(-c4ccccc4CN(C)C)cc23)c(OC)c1	TSHR agonist inconclusive
COC(=O)[C@H](C)[C@@H]1C[C@@]1(C)[C@@H](NC(=O)OCc1ccccc1)c1ccccc1	HEK293 cAMP ctrl 16µM, TSHR agonist inconclusive
Cn1c(C(=O)N2CCCC(C(=O)NCCCSC3CCCCC3)C2)cc2sccc21 (stereo not given)	HEK293 cAMP ctrl inconclusive, TSHR agonist inconclusive
N#Cc1cc2c(nc1SCc1ccncc1)CCC2	none
O=C(CSc1nnnn1Cc1ccccc1)Nc1ccc2c(c1)OCCO2	TSHR agonist 3.2µM
Cn1c(/C(C#N)=C(\O)CN2CCN(Cc3ccccc3)CC2)nc2ccccc21	HEK293 cAMP ctrl 32µM, TSHR agonist inconclusive
Cc1ccc(C(C(=O)NC(C)(C)C)N(CC2CCCO2)C(=O)Cn2nnc(-c3ccc(C)o3)n2)cc1 (stereo not given)	HEK293 cAMP ctrl 25µM, TSHR agonist inconclusive
Cc1cc(Br)ccc1OCC(=O)N(Cc1nc(-c2ccccc2)no1)C(C)C	HEK293 cAMP ctrl 10µM, TSHR agonist inconclusive
CC1=C(C(=O)N(C)Cc2ccccc2)C2(CCC(C)CC2)OC1=O (stereo not given)	HEK293 cAMP ctrl 6.3µM, TSHR agonist inconclusive
CNCC(O)c1cccc(O)c1 (stereo not given)	none (no result: HEK293 cAMP ctrl, TSHR agonist)
O=C(O)c1ccc(S(=O)(=O)Cc2ccccc2)cc1	HEK293 cAMP ctrl 3.2µM, TSHR agonist inconclusive
O=C(c1ccco1)N1CCN(S(=O)(=O)c2ccc(S(=O)(=O)NC3CCCCC3)cc2)CC1	HEK293 cAMP ctrl 1.6µM, TSHR agonist inconclusive
O=C(c1ccco1)N1CCN(S(=O)(=O)c2ccc(S(=O)(=O)NC3CCCC3)cc2)CC1	HEK293 cAMP ctrl inconclusive, TSHR agonist inconclusive
CO/N=C\[C@@H](OC)[C@H](C)/C=C\CC(=O)OC	none
c1ccc(CCNc2c3c(nc4ncnn24)CCC3)cc1	HEK293 cAMP ctrl 6.3µM, TSHR agonist inconclusive
Cc1cc(NC(=O)CSc2nnc(COc3ccccc3)n2Cc2ccco2)no1	none
COc1ccc(-c2cc(N)n(S(=O)(=O)c3c(F)c(F)c(F)c(F)c3F)n2)cc1OC	TSHR agonist 0.79µM
COc1ccccc1S(=O)(=O)Cc1ccc(C(=O)N2CCN(c3ccccc3)CC2)o1	none
COc1ccc(CN(C(=O)CN2C(=O)COc3ccccc32)C2CCCC2)c(OC)c1	HEK293 cAMP ctrl 20µM, TSHR agonist inconclusive
Brc1ccc(C2=Nn3c(nnc3-c3n[nH]c4c3CCC4)SC2)cc1	HEK293 cAMP ctrl 13µM, TSHR agonist inconclusive
CCCCCCCCCCCCCCC[C@@H](O)[C@@H](N)CO	none
Cc1ccc(-c2nnc3n2N=C(c2ccc(Br)cc2)CS3)cc1	none
CC1(C)OC2C(CO)OC(n3cnc4c(=O)[nH]c(N)nc43)C2O1 (stereo not given)	none (no result: HEK293 cAMP ctrl, TSHR agonist)
Cc1ccc(SC/C(O)=C(\C#N)c2nc3ccccc3n2C)cc1	HEK293 cAMP ctrl inconclusive, TSHR agonist inconclusive
CCOc1ccc(-n2c(Cc3ccccc3)nnc2SCc2c(C)noc2C)cc1	none
COc1ccccc1S(=O)(=O)Cc1ccc(C(=O)N2CCN(c3cccc(Cl)c3)CC2)o1	HEK293 cAMP ctrl 5µM, TSHR agonist inconclusive
CC(=O)Nc1ccc(C(=O)Nc2ccc(S(=O)(=O)NCC3CCCO3)cc2)cc1 (stereo not given)	none
C#CCCCCCCCCCCCC(O)CC(O)COC(C)=O (stereo not given)	none (no result: HEK293 cAMP ctrl, TSHR agonist)
N=C1C=CC(=C(c2ccc(N)cc2)c2ccc(N)cc2)C=C1	TSHR agonist inconclusive
Cc1ccc(-c2nnn(CC(=O)NCC3COCCO3)n2)o1 (stereo not given)	none
CCN1C(=O)[C@H]2[C@H]3[C@H](O)[C@H](O)C/C(=N/OCC(C)C)[C@H]3CC[C@@H]2C1=O	none
COc1ccc2cc(C(C)CO)ccc2c1 (stereo not given)	none (no result: HEK293 cAMP ctrl, TSHR agonist)
COc1ccc(C)cc1NC(=O)c1ccc2c(c1)OCO2	HEK293 cAMP ctrl inconclusive, TSHR agonist inconclusive
COc1ccc(C(=O)N(Cc2nc(-c3ccc(C)cc3)no2)C2CCCCC2)cc1OC	HEK293 cAMP ctrl inconclusive, TSHR agonist inconclusive
COC(=O)c1ccc(C(NC(=O)OCc2ccccc2)/C(I)=C/[C@@H](C)C(=O)NCc2ccc(OC)c(O)c2)cc1 (stereo not given in full)	TSHR agonist 25µM
NC(Cc1c[nH]c2ccccc12)C(=O)NCC(=O)O (stereo not given)	none (no result: HEK293 cAMP ctrl, TSHR agonist)
CO[C@H]1COC(=O)C/C=C\[C@@H](C)COC(=O)[C@H]2CCCN2C(=O)C/C=C\[C@H]1C	none
COc1ccc(OC)c(N/C(=N\c2nc(C)cc(C)n2)NC(=O)c2ccco2)c1	HEK293 cAMP ctrl 25µM, TSHR agonist inconclusive
Cc1ccc(-c2nnn(CC(=O)N(Cc3cccs3)C(C(=O)NC(C)(C)C)c3ccco3)n2)o1 (stereo not given)	HEK293 cAMP ctrl 1µM, TSHR agonist inconclusive
COc1ccc(CN(Cc2ccccn2)C(=O)CN2C(=O)COc3ccccc32)cc1	none
O=C(CN1CCOCC1)N1CCN(S(=O)(=O)c2ccccc2)C1c1ccccc1 (stereo not given)	HEK293 cAMP ctrl inconclusive, TSHR agonist inconclusive
CNC(=O)[C@@H]1O[C@@H](n2cnc3c(N)ncnc32)[C@@H](O)[C@H]1O	HEK293 cAMP ctrl 3.2µM, TSHR agonist inconclusive
O=C1C2=CC[C@H]3C(=O)N(c4cccc(Oc5ccccc5)c4)C(=O)[C@@H]3[C@@H]2[C@H](O)[C@@H]2O[C@H]12	none
O=C(O)c1ccc(Cl)cc1Cl	TSHR agonist inconclusive, Casp1 inh inconclusive
O=S(=O)(N1CCCCC1)n1c(Cc2ccccc2)nc2ccccc21	HEK293 cAMP ctrl 32µM, TSHR agonist inconclusive
O=[N+]([O-])c1ccc(NN=C2c3ccccc3Cc3ccccc32)c([N+](=O)[O-])c1	none
O=C(c1cc2c(=O)oc3ccccc3c2s1)N1CCN(c2ncccn2)CC1	none
CCNC(=O)[C@@H]1O[C@@H](n2cnc3c(NCc4ccccc4)ncnc32)[C@@H](O)[C@H]1O	HEK293 cAMP ctrl 3.2µM, TSHR agonist inconclusive (no result: Casp7 inh, Casp1 inh)
O=C(CSc1ncnc2c1oc1ccccc12)N1CCCc2ccccc21	HEK293 cAMP ctrl 32µM, TSHR agonist inconclusive
O=C(CSc1nnc(COc2ccccc2)n1Cc1ccco1)Nc1ccc2c(c1)OCCO2	TSHR agonist 20µM
CC1(Cc2cn(CCC#N)c3ccccc23)OCCO1	TSHR agonist 16µM
O=C(CSc1nnc(-c2ccco2)n1Cc1ccccc1)OC1CCCCC1	HEK293 cAMP ctrl 4µM, TSHR agonist inconclusive
Cc1cccc(N2CCN(C(=O)c3ccc(CS(=O)(=O)c4ccccc4C)o3)CC2C)c1 (stereo not given)	HEK293 cAMP ctrl 25µM, TSHR agonist inconclusive
Cc1nnc(C)c2c(C)n(-c3ccc(Br)cc3)c(C)c12	HEK293 cAMP ctrl 4µM, TSHR agonist inconclusive
Cc1cc(N)c2cc(NC(=O)Nc3ccc4nc(C)cc(N)c4c3)ccc2n1	none
O=C(Nc1ccc(F)cc1)c1ccc(S(=O)(=O)NCC2CCCO2)cc1 (stereo not given)	HEK293 cAMP ctrl 3.2µM, TSHR agonist inconclusive
CN1CC[C@@]2(CCN3CCc4c(oc5ccccc45)[C@@H]3C2)N(C)C1=O	none
CN1CCN(CCCN)CC1	none

Bioassay records from PubChem.
